# Many of the other results were omitted from the sample, so hits are more common in it than they were.
# KDM5B inhibitor – inhibitors of human KDM5B histone demethylase. KDM5B demethylase, FDH-coupled NADH fluorescence (FDH is formaldehyde dehydrogenase). 220,000 tested, 2.6% active. AID 1347165. Potency, µM (doses to about 57.7 µM), usual class: inhibitors. Q9UGL1; active means well fitted inhibition curve with a large enough effect; further: 0% is about no effect; nearly all actives have a fitted effect of over 70% in size
# Target sequence (Q9UGL1 whole entry, looked up): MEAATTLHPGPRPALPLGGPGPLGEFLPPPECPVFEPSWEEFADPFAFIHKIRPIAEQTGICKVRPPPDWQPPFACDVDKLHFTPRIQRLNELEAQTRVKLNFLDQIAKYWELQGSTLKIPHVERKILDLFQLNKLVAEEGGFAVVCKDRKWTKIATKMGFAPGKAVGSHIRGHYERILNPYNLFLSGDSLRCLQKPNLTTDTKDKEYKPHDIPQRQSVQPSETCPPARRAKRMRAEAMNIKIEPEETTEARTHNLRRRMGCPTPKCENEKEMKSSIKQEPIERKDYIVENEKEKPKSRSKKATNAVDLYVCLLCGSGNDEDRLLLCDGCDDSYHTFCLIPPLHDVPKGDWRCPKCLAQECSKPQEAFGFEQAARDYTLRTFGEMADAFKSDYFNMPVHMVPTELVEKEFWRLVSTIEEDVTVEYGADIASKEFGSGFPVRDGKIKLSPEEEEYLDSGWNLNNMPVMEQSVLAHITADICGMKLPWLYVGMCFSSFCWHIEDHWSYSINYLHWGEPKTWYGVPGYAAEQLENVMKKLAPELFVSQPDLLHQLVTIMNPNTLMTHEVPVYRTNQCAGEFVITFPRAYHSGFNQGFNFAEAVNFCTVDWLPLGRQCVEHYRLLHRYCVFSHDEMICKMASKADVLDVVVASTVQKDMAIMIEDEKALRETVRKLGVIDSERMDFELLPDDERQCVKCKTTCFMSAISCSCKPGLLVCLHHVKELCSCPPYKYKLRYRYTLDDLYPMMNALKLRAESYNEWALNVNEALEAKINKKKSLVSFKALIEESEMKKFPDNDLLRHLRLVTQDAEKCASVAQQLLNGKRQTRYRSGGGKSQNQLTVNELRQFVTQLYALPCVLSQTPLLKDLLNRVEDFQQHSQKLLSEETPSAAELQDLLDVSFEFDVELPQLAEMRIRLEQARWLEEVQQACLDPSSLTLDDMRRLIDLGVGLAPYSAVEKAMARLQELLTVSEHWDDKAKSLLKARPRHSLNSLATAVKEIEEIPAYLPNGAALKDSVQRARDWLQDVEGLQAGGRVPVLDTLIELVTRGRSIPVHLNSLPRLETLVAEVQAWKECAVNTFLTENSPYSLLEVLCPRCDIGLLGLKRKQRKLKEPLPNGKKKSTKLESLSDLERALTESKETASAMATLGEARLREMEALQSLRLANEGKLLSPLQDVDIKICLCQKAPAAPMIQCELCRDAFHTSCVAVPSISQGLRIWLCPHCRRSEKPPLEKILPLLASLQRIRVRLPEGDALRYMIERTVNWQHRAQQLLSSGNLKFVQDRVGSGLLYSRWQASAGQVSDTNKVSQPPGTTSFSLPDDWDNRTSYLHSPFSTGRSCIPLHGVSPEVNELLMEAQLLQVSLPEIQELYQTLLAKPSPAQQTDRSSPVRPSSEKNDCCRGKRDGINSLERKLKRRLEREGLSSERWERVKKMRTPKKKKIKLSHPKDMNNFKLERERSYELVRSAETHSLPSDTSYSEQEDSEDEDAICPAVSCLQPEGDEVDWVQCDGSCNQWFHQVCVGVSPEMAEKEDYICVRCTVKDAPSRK
#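 Compound dilutions met 200 nM (final) KDM5BΔAP for 10 min at room temperature before substrate addition. The substrate mix held 12.5 µM H3K4me3 with cofactors 25 µM α-ketoglutarate and 50 µM Fe²⁺. NADH signal gain over 30 min defined activity.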
# Numbers without * were called inactive; i = inactive. Potency means the concentration at half of the fitted maximal effect.
SMILES,KDM5B inhibitor
CSc1cccc(NC(=O)NC[C@H]2C[C@@H]3CCN2C[C@@H]3CN(C)Cc2ccccc2)c1,i
COc1ccc(N2C(=O)NC(=O)C3(Cc4cc(C)ccc4N(C)C3)C2=O)cc1 (centres undefined),i
O=C(NCc1ccc(F)cc1)[C@H]1CN2CCC1C[C@@H]2Cn1cc(CSc2ccccc2)nn1 (some centres undefined),i
COc1ccccc1NC(=O)Nc1ccc2n(c1=O)C[C@H]1C[C@@H]2CN(C2CCOCC2)C1,16µM*
O=C(Nc1ccccc1)[C@H]1CN2CC[C@H]1C[C@@H]2Cn1cc(COc2ccccc2)nn1,i
CCC(CC)c1cc([C@H]2CN3CC[C@H]2C[C@@H]3CNC(=O)Nc2ccc(C(C)=O)cc2)nc(-c2ccncc2)n1,i
O=[S+]1([O-])NC2(CCN(Cc3cccnc3)C2)COc2ccncc21 (centres undefined),i
CN1C(=O)CO[C@H]2CN(C3CCOCC3)C[C@H]21,i
CC(C)CN1C[C@@H]2OCC(=O)N(CC(N)=O)[C@@H]2C1,i
CN(C)Cc1ccccc1-c1ccc2n(c1=O)C[C@H]1C[C@@H]2CN(C(=O)C2CCCCC2)C1,35µM*
CC[C@H]1CN2CC[C@H]1C[C@@H]2CNCc1ccc(-c2ccccc2)cc1,i
O=C(NC1CCSC1=O)c1cccs1 (centres undefined),i
CCCS(=O)(=O)Nc1ccc(=O)n2c1[C@@H]1C[C@@H](CN(S(=O)(=O)c3ccc(OC)cc3)C1)C2,22µM*
CC(C)CCN1CCC2(CC1)C(=O)Nc1ccccc12,i
COc1ccccc1CNC(=O)[C@H]1CN2CC[C@H]1C[C@@H]2Cn1cc(-c2ccccc2)nn1,i
COc1ncc(-c2cnc3[nH]cc(CC(=O)N4CCN(C)CC4)c3c2)cn1,i
COc1ccc(C2=NOC3(CCN(Cc4cccnc4)C3)C2)cc1 (centres undefined),i
O=C(O)CC1(CNC(=O)Cn2ccc3c(Cl)cccc32)CCCCC1,i
CN1CCN(C(=O)COc2ccc3c(=O)c(-c4ccccc4)coc3c2)CC1,i
Cn1cc(CNCC2(CO)C[C@@H](O)[C@@H](O)C2)c2ccccc21 (some centres undefined),i
COc1cc2c(cc1OCCN(C)C)NC(=O)C21CCN(Cc2ccccc2)CC1,i
COc1ccc(CN(Cc2ccc(OC)cc2)C[C@H]2C[C@@H]3CCN2C[C@@H]3c2cc(C3CCCC3)nn2C)cc1,i
O=[N+]([O-])c1cnc(N2CC3CCC(C2)N3CC(F)(F)F)nc1,i
CCOCC(=O)N1CCC2(CC1)c1nccn1-c1ccccc1CN2C,i
Cc1cnc(C(=O)N2[C@H]3CC[C@@H]2c2cnc(-c4ccc(F)cc4)nc2C3)cn1,i
SMILES,KDM5B inhibitor
COc1ccccc1-c1cc([C@H]2CN3CC[C@H]2C[C@@H]3CNS(=O)(=O)c2ccc(NC(C)=O)cc2)nc(C)n1,32µM*
CCCNC(=O)OC[C@H]1C[C@@H]2CCN1C[C@@H]2c1cc(-c2ccc3ccccc3c2)nn1C,i
Cc1cnc(CCN)n1CC1CC1,7.9µM*
N#Cc1ccc(C(=O)N2C[C@@H]3C[C@H](C2)c2c(-c4ccc(Cl)cc4)ccc(=O)n2C3)cc1,i
C1CC2CCC1CNC2,i
CNc1nc(N2C[C@H]3CN(CCOC)C[C@@]3(C(=O)O)C2)ncc1F,16µM*
CC(=O)Nc1ccc(S(=O)(=O)NC[C@H]2C[C@@H]3CCN2C[C@@H]3c2cc(-c3ccc(N(C)C)cc3)nc(C)n2)cc1,20µM*
COc1ccccc1-c1cc([C@H]2CN3CC[C@H]2C[C@@H]3CNS(=O)(=O)c2ccc(NC(C)=O)cc2)n(C)n1,i
Cc1ccc(C)c(NC(=O)CN2C(=O)CN=C(c3ccc(F)cc3)c3c2sc(C)c3C)c1,i
C=C[C@H]1CN2CC[C@H]1C[C@@H]2CNC(=O)Nc1cccc(C(F)(F)F)c1,i
O=c1ccc(-c2ccc(Cl)cc2)c2n1C[C@H]1C[C@@H]2CN(S(=O)(=O)c2cccs2)C1,i
COc1ccc(C(=O)N2C[C@@H]3C[C@H](C2)c2c(NC(=O)CSC)ccc(=O)n2C3)cc1,i
CC(=O)Nc1ccc(S(=O)(=O)NC[C@H]2C[C@@H]3CCN2C[C@@H]3c2cc(-c3ccco3)nc(C)n2)cc1,32µM*
Cc1nc(-c2ccc(F)cc2)cc([C@H]2CN3CC[C@H]2C[C@@H]3CNC(=O)c2ccco2)n1,i
CCn1cc(CN2CCN(C(=O)Cc3cccs3)CC2)ccc1=O,13µM*
O=C(NC1CCCCC1)N1C[C@@H]2C[C@H](C1)c1c(-c3cncnc3)ccc(=O)n1C2,i
CN1CCN(C(=O)Cc2ccc(Cl)cc2Cl)CC1,i
CC(=O)N1C[C@@H]2C[C@H](C1)c1ccc(NC(=O)c3ccc(F)cc3)c(=O)n1C2,i
CCC(CC)C(=O)NC[C@H]1C[C@@H]2CCN1C[C@@H]2c1cc(-c2ccccc2Br)nc(C)n1,i
O=C1Nc2ccccc2CC12CCN(Cc1ccccn1)C2 (centres undefined),32µM*
Cc1ccc(C(=O)NC[C@H]2C[C@@H]3CCN2C[C@@H]3c2cc(-c3cccs3)nc(C)n2)cc1,35µM*
CC[C@H]1CN2CC[C@H]1C[C@@H]2CNC(=O)CSCC(=O)O,i
O=C(O)CCC(=O)N1C[C@@H]2C[C@H](C1)c1c(-c3cc4ccccc4s3)ccc(=O)n1C2,i
COc1cc2c(cc1OC1CCCC1)NC(=O)C21CCN(C(C)=O)CC1,i
N#Cc1ccc(NC(=O)COC(=O)c2nc(-c3ccccc3)n(-c3ccccc3)n2)cc1Cl,i
SMILES,KDM5B inhibitor
CN1CCN(C(=O)Cc2c[nH]c3ncc(-c4cccc(F)c4)cc23)CC1,28µM*
CC[C@H]1CN2CC[C@H]1C[C@@H]2CNC(=O)c1ccc2c(c1)OCO2,i
O=C(O)C1=NOC2CN(CC3CCOCC3)CC12 (centres undefined),i
Cc1cc(C[C@@H]2COC[C@@H]2NC(=O)c2cn(C)c3ccccc23)on1,i
O=C(O)CSCC(=O)N1C[C@@H]2C[C@H](C1)c1ccc(-c3cccc(C(F)(F)F)c3)c(=O)n1C2,32µM*
CC(=O)c1c(C)[nH]c(C(=O)C(C)NC(C)c2ccc(Cl)cc2Cl)c1C (centres undefined),i
C=CCN(C)C(=O)[C@H]1CN2CCC1C[C@@H]2Cn1cc(COC)nn1 (some centres undefined),i
COC[C@H]1CCCN1C[C@H]1CN2CC[C@H]1C[C@@H]2CNC(=O)Nc1ccc(OC)cc1,i
Cc1nc(-c2cccs2)cc([C@H]2CN3CC[C@H]2C[C@@H]3CNC(=O)c2ccc3c(c2)OCO3)n1,i
CC(=O)NC[C@H]1C[C@@H]2CCN1C[C@@H]2c1cc(-c2cccs2)nn1C,i
O=C(Nc1cccc(C(F)(F)F)c1)OC[C@H]1C[C@@H]2CCN1C[C@@H]2c1cc(C2CCCC2)nc(-c2ccncc2)n1,i
COc1cc2c(cc1Oc1ccccc1)NC(=O)C21CCN(CCC(C)C)CC1,i
O=C(Nc1ccc2n(c1=O)C[C@H]1C[C@@H]2CN(C(=O)NC2CCCCC2)C1)c1ccco1,i
COc1ccc(C(=O)N2C[C@@H]3C[C@H](C2)c2c(NC(=O)c4ccco4)ccc(=O)n2C3)cc1,i
Cc1ccc(NC(=O)N2C[C@@H]3C[C@H](C2)c2c(-c4cccs4)ccc(=O)n2C3)cc1,i
CC(C)(O)c1cn(C[C@H]2C[C@@H]3CCN2C[C@@H]3C(=O)NCc2ccc(F)cc2)nn1,i
Cc1nc(-c2ccccc2)cc([C@H]2CN3CC[C@H]2C[C@@H]3CNC(=O)N2CCOCC2)n1,i
O=C(c1cccs1)N1C[C@@H]2C[C@H](C1)c1c(-c3ccc(Cl)cc3)ccc(=O)n1C2,i
O=C(c1ccccc1)N1CCC(C(=O)O)(c2ccccc2)CC1,i
C=C[C@H]1CN2CC[C@H]1C[C@@H]2CNCc1ccc(OC(F)(F)F)cc1,i
Cc1noc(C)c1-c1cnc2[nH]cc(CC(=O)N3CCN(C)CC3)c2c1,28µM*

# Screening results: PubChem BioAssay, National Center for Advancing Translational Sciences (NCATS)
